# Bioassay records: PubChem BioAssay, University of Kansas High Throughput Screening Laboratory
# Compounds with a hit are over-represented: about 3.5% of the library has one in this group of screens.
# Pf apPOL block: Pf-apPOL DNA polymerase inhibition | Recombinant Pf-apPOL, molecular beacon fluorescence, 1.5 h | inhibition, % at 10 µM | actives 0.25% (n = 210,000)
# mHTT-CaM PPI inh: mHTT-calmodulin interaction abrogation. P42858. inhibition, % at 15 µM. actives 3.6% (n = 190,000). AlphaScreen His-mHTT/GST-CaM binding, luminescence;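 note: 0% = both proteins with DMSO and 100% = one protein alone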
# * hit, by the source's call; · = no result given. Cut-off read from the data, not from the text of the source: active = inhibition above about 50%; inactive = the rest.
SMILES,Pf apPOL block,mHTT-CaM PPI inh
CC1=NN(c2ccccc2)C(=O)/C1=C/c1cccc(C(=O)O)c1,0.1,5.0
Cc1c(Cl)cccc1NC(=O)CN1CCc2ccccc2C1C(=O)N1CCC(C)CC1 (centres undefined),-5.6,69.0*
CCc1ccc(S(=O)(=O)N=C2C=CC(=O)c3ccccc32)cc1,-2.5,93.0*
Cc1ccc(C2=NC3(CCN(C)CC3)NC(c3cc(Br)ccc3O)C2)cc1 (centres undefined),-3.4,26.4
CC(C)c1ccc(/C=C2\C(=O)Nc3ccc(F)cc32)cc1,-7.5,100.0*
Clc1ccccc1C1Cn2cnc(-c3nc(-c4ccccn4)no3)c2CO1 (centres undefined),-0.2,100.2*
CCc1nc2cccnc2n1C1CCN(S(=O)(=O)c2cccs2)C1 (centres undefined),3.3,3.1
COc1ccc(N=c2scc(-c3ccc(OC)cc3)n2CCN2CCOCC2)cc1,3.1,36.0
COc1ccc(OC)c(N2CCN(Cc3ccccc3F)C(C)C2=O)c1 (centres undefined),0.2,22.4
CCOC(=O)N1CCN(Cc2nc3c([nH]2)c(=O)[nH]c(=O)n3C)CC1,0.1,-8.4
Cc1ccc(-c2csc(Nc3ccc(F)cc3)n2)cc1,-1.8,34.8
Cc1cc2oc(=O)cc(-c3cc4ccccc4o3)c2cc1O,3.3,5.5
Cc1ccc(-n2c(=O)n(CC(=O)NC3CCCCC3)c3cccnc32)cc1,1.9,7.4
COc1ccc(-c2ccc(C(=O)N3CCCCC3)s2)c(OC)c1OC,-7.8,0.3
COc1cc(OC)cc(C2=NC3(CCCCC3)N(C(=O)c3ccc(OC)c(OC)c3)C2=S)c1,-0.1,76.0*
COc1ccc2c(=O)c(Oc3ccccc3Br)c(C(F)(F)F)oc2c1,9.4,4.0
C=C(C)COc1ccc2c(c1)OC(=Cc1cccc(OC)c1)C2=O,-6.6,72.9*
COc1cc(/C=C2/SC(=N)NC2=O)ccc1OCc1ccccc1,0.9,28.0
Cc1ccc(-n2ccnc(NC(=O)c3cccc(F)c3)c2=O)cc1C,-1.4,12.2
CCOc1cc(/C=C(\C#N)c2nn(CCO)c(N)c2C#N)cc(I)c1OC,0.3,52.0*
COc1ccc(CCNC(=O)COc2ccc(C(C)C)cc2)cc1OC,-5.8,9.0
CCc1ccc(S(=O)(=O)N=C2C=CC(=O)C=C2)cc1,-2.3,48.0
Cc1cc(N2CCOCC2)c(F)cc1[N+](=O)[O-],-7.1,-1.1
Cc1ccc(C)c(NC(=O)CSc2nnc(NC(=O)c3ccccc3Br)s2)c1,-18.8,11.7
COc1cccc2c1OC1(CCC(C)CC1)N1N=C(c3ccco3)CC21 (centres undefined),-15.5,17.0
SMILES,Pf apPOL block,mHTT-CaM PPI inh
N#CC1=C(N)OC2=C(CC/C2=C\c2cccc(F)c2)C1c1cccc(F)c1 (centres undefined),-3.3,94.0*
COc1cc(-c2nc(-c3cccs3)c(-c3cccs3)[nH]2)ccc1O,0.5,97.0*
c1csc(C2=NN3C(C2)c2ccccc2OC3c2ccsc2)c1 (centres undefined),-25.6,27.0
CCOc1ccc(N=C2C(=O)N(CN3CCCCC3)c3ccccc32)cc1,11.9,65.0*
Cn1nccc1C(=O)N1CCC(CCOc2ccccc2)CC1,1.9,5.5
COc1ccc(CC(=O)N2CCC3(C2)Nc2cccnc2NC3=NC(C)(C)C)cc1Cl (centres undefined),1.2,6.0
N#Cc1c2c(c(NCCCN3CCOCC3)n3c1nc1ccccc13)CCC2,67.1*,6.0
Clc1ccc(-c2csc(Nc3ccc4c(c3)OCO4)n2)cc1,-6.7,-5.4
COc1cccc2c1OC1(CCCCC1)N1N=C(c3ccco3)CC21 (centres undefined),-17.7,32.0
CC(C)c1ccc(S(=O)(=O)N=C2C=C(Br)C(=O)c3ccccc32)cc1,-2.9,40.0
Cc1ccc(C(O)=C2C(=O)C(=O)N(C)C2c2ccccc2[N+](=O)[O-])cc1 (centres undefined),-1.4,5.4
O=C1C2=C(Nc3ccccc3SC2c2ccc(Br)cc2)c2ccccc21 (centres undefined),·,70.2*
Cc1cc(/C=C2\SC(=O)NC2=O)c(C)n1-c1ccc(I)cc1,7.4,12.0
CCOC(=O)N1CCc2c(sc(N)c2C(=O)Nc2cc(OC)ccc2OC)C1,-8.5,53.6*
O=C(c1ccco1)N1CCCC(c2nnc(-c3ccc4c(c3)OCO4)o2)C1 (centres undefined),-4.1,-5.9
O=C(NCc1cccnc1)C1CC(=O)N(CCc2c[nH]c3ccc(Cl)cc23)C1 (centres undefined),0.1,22.9
Cc1ccc(C=C2Oc3c(ccc(O)c3CN3CCN(C)CC3)C2=O)cc1,-21.1,8.2
O=C(Nc1ccc(-n2nncc2-c2ccco2)cc1)C12CC3CC(CC(C3)C1)C2,-2.2,23.0
CC(=NOC(=O)c1ccc(C(F)(F)F)cc1)c1cc[nH]c1,4.9,·
Oc1ccc(Nc2nc(-c3ccc(Cl)c(Cl)c3)cs2)cc1,-4.2,98.0*
O=C1C(=O)N(C(c2ccccc2)c2ccccc2)c2ccccc21,-0.4,92.4*
CS(=O)(=O)N(Cc1ccccc1)c1ccccc1C(=O)NCCSc1ccc(Cl)cc1,-11.8,52.0*
COc1cc(/C=C2\C(=O)NN(c3ccc(C)c(Cl)c3)C2=O)cc(OC)c1OC,-4.1,33.0
COc1ccc(C(O)=C2C(=O)C(=O)N(CCN3CCOCC3)C2c2cccs2)cc1C (centres undefined),-6.2,9.8
COc1c(Cl)cc(/C=C2\C(=O)NN(c3ccccc3)C2=O)cc1Cl,-6.2,96.0*
SMILES,Pf apPOL block,mHTT-CaM PPI inh
CCn1cc2c3c(cccc31)CN(C(=O)c1ccc(OC)c(F)c1)CC2,-4.8,52.2*
COc1cccc(CNC(=O)c2cnn3c4c(cnc23)CCCCCC4)c1OC,-1.1,-5.7
COc1ccccc1N=Cc1[nH]c2ccc(Br)c(Cl)c2c1O,-2.8,3.0
CCCOc1ccc(C(=O)Nc2nnc(C3CC(=O)N(c4ccc(OCC)cc4)C3)o2)cc1 (centres undefined),-2.8,15.8
CCOC(=O)c1ccc(NC(=O)N2CCCC2c2c(C)noc2C)cc1 (centres undefined),-6.4,1.0
CC(C)Oc1ccc(C(Nc2ccccn2)c2ccc3cccnc3c2O)cc1 (centres undefined),-279.6,98.0*
Cc1noc(-c2nn(C)c3c2CN(C(=O)NC2CCCC2)CC3)n1,-0.9,2.6
CCCCC1(CC(=O)Nc2ccc(F)cc2)C(=O)N(c2ccccc2)N(c2ccccc2)C1=O,-1.4,98.0*
COc1ccc(OC)c(S(=O)(=O)N2CCC3(C2)C(=O)Nc2ccccc23)c1 (centres undefined),-3.8,98.6*
Cc1ccc(C2=C/C(=C\c3ccccn3)C(=O)O2)cc1,-4.8,5.0
CCSc1nnc(-c2nn(C)c3c2CN(C(=O)c2c(F)cccc2F)CC3)n1C,-9.0,1.9
COc1ccc(/C=C/C(=O)Nc2ccc3nc(N4CCN(C)CC4)cc(C)c3c2)cc1OC,-2.4,51.0*
COc1cc(C(=O)NC(C)c2ccccc2)c([N+](=O)[O-])cc1OC (centres undefined),-1.3,-3.6
O=C(NC(=O)c1c(Cl)cccc1Cl)Nc1ncc(C(F)(F)F)cc1Cl,5.5,·
O=C(Nc1cc(C(F)(F)F)ccc1N1CCCCC1)c1sc2ccccc2c1Cl,-4.8,·
O=C(NCc1nnc(SCc2ccccn2)o1)c1ccccc1,-3.6,-13.3
Cc1ccc(C2C3=C(CC(c4ccco4)CC3=O)NC3=C2C(=O)c2ccccc23)cc1 (centres undefined),-9.4,20.0
O=C(C1CC(=O)N(c2ccc3c(c2)CCN3C(=O)C2CC2)C1)N1CCCCCC1 (centres undefined),-1.4,-3.1
O=C(O)CC(C(=O)O)n1nc(-c2ccccc2)cc1-c1ccccc1 (centres undefined),96.3*,1.0
CCOc1ccccc1C(=O)N1CCC(CCOC)CC1,67.0*,-4.2
